Measurements: PubChem BioAssay (EPA / NIEHS)
Calls of active or inactive are those of the source. How the source made its calls: active means hit-call score of the fitted dose curve at least 0.9, where 1 is the maximum; inactive means score below 0.9.

Each compound was assayed on Vascular cell adhesion molecule 1 (VCAM1), VCAM1 (gene 7412) (assay: BSK_LPS_VCAM1: BioMAP Diversity Plus: LPS Assay for Vascular cell adhesion molecule 1 (VCAM1) Biomarker Activity (AID 2283086)). Settings: primary human HUVEC with PBMC; actives raise or lower the signal.
Method: BSK_LPS is a cell-based, multiplexed-readout assay that uses umbilical vein endothelium and peripheral blood mononuclear cells, a human vascular primary cell co-culture, with measurements taken at 24 hours after chemical dosing in a 96-well plate.BSK_LPS_VCAM1 is an assay component measured in the BSK_LPS assay. It measures VCAM-1 antibody related to regulation of gene expression using ELISA technology.Data from the assay component BSK_LPS_VCAM1 was analyzed into 1 assay endpoint. This assay endpoint, BSK_LPS_VCAM1, was analyzed with bidirectional fitting relative to DMSO as the negative control and baseline of activity. Using a type of binding reporter, gain or loss-of-signal activity can be used to understand changes in the signaling as they relate to the gene VCAM1. Furthermore, this assay endpoint can be referred to as a primary readout, because this assay has produced multiple assay endpoints where this one serves a signaling function. To generalize the intended target to other relatable targets, this assay endpoint is annotated to the cell adhesion molecules intended target family, where the subfamily is Immunoglobulin CAM.
The levels of cell surface (or secreted, indicated by the prefix "s") biomarker endpoints were measured by ELISA. Overt cytotoxicity to cells in confluent adherent cultures (all systems other than the BT system) was assessed by measuring total protein levels using sulforhodamine B (SRB) staining in parallel cultures at the time of biomarker measurements, indicated as SRB endpoints. For proliferation assays for adherent cell types, individual cell types are cultured at sub-confluence and relative cell numbers quantified by SRB staining at time points optimized for each system (48 h: 3C and CASM3C systems; 72 h: BT and HDF3CGF systems; 96 h: SAg system). SRB was performed by staining cells with 0.1% SRB after fixation with 10% TCA and reading wells at 560 nm.Viability and proliferation of PBMC (T cells) was quantified by Alamar Blue reduction for the SAg and BT systems. For PBMC viability (referred to as PBMC Cytotoxicity within the assay endpoint names), cells were plated (75,000/well in a 96-well plate) and then chemical samples added for 1 h before addition of activators, SEB and TSST-1 (20 ng/mL final concentration each). Cells were incubated for 90 h. Then, Alamar Blue (20 uL/well) (Invitrogen, Cat DAL1100) was added for 6 h, and the plates were read with a fluorescence microplate reader at 546/580 nm (excitation/emission). For PBMC proliferation, cells were plated and activated as above but incubated for only 16 h prior to addition of Alamar Blue. Plates were read after 6 h.

Compound	outcome	AC50
CC(Oc1cccc(Cl)c1)C(=O)O (stereo not given)	inactive	
COP(=O)(OC)C(O)C(Cl)(Cl)Cl (stereo not given)	inactive	
CCOC(=O)CC(SP(=O)(OC)OC)C(=O)OCC (stereo not given)	inactive	
CNC(=O)ON=C(SC)C(=O)N(C)C		10.2 µM (active)
CCC(=O)Nc1ccc(Cl)c(Cl)c1	inactive	
CON=C(C(=O)OC)c1ccccc1CON=C(C)c1cccc(C(F)(F)F)c1	inactive	
CNC(=O)ON=C(C)SC	inactive	
O=c1ccc(=O)[nH][nH]1	inactive	
CCNc1nc(Cl)nc(NC(C)(C)C#N)n1	inactive	
CCOP(=O)(OCC)Oc1cc(C)nc(C(C)C)n1	inactive	
CCCCN(CC)c1c([N+](=O)[O-])cc(C(F)(F)F)cc1[N+](=O)[O-]		26.5 µM (active)
CCOP(=S)(OCC)SCCSCC	inactive	
O=C(O)c1cc(Oc2ccc(C(F)(F)F)cc2Cl)ccc1[N+](=O)[O-]	inactive	
COc1cccc(C(=O)NN(C(=O)c2cc(C)cc(C)c2)C(C)(C)C)c1C	inactive	
COP(=O)(OC)OC(Br)C(Cl)(Cl)Br (stereo not given)		26.4 µM (active)
CC(C)N(C(=O)SCC(Cl)=C(Cl)Cl)C(C)C		29.8 µM (active)
C=C(C)[C@H]1Cc2c(ccc3c2O[C@@H]2COc4cc(OC)c(OC)cc4[C@@H]2C3=O)O1		5.99 µM (active)
CCOC(=O)COc1cc(-c2nn(C)c(OC(F)F)c2Cl)c(F)cc1Cl	inactive	
Nc1c(Cl)cc([N+](=O)[O-])cc1Cl	inactive	
Cc1ccn2nc(S(=O)(=O)Nc3c(F)cccc3F)nc2n1	inactive	

Compound	outcome	AC50
CCOP(=S)(OCC)Oc1cc(C)nc(C(C)C)n1	inactive	
C[Si](Cn1cncn1)(c1ccc(F)cc1)c1ccc(F)cc1	inactive	
CC(COc1ccc(Oc2ccccc2)cc1)Oc1ccccn1 (stereo not given)		0.843 µM (active)
CCc1cccc(CC)c1N(COC)C(=O)CCl		26.9 µM (active)
Cc1nn(-c2cc(NS(C)(=O)=O)c(Cl)cc2Cl)c(=O)n1C(F)F	inactive	
CC1(C(=O)Nc2ccc(O)c(Cl)c2Cl)CCCCC1	inactive	
S=C1NCCN1	inactive	
C[N+]1(C)CCCCC1	inactive	
CC[C@H](C)[C@H]1O[C@]2(C=C[C@@H]1C)C[C@@H]1C[C@@H](C/C=C(\C)[C@@H](O[C@H]3C[C@H](OC)[C@@H](O[C@H]4C[C@H](OC)[C@@H](NC)[C@H](C)O4)[C@H](C)O3)[C@@H](C)/C=C/C=C3\CO[C@@H]4[C@H](O)C(C)=C[C@@H](C(=O)O1)[C@]34O)O2		7.42 µM (active)
CCOP(=S)(OCC)Oc1ccc([N+](=O)[O-])cc1		20 µM (active)
CCOP(=O)(NC(C)C)Oc1ccc(SC)c(C)c1 (stereo not given)	inactive	
CC(C)[C@H](C(=O)O[C@H](C#N)c1cccc(Oc2ccccc2)c1)c1ccc(Cl)cc1	inactive	
COP(=O)(OC)SCn1c(=O)oc2cc(Cl)cnc21		4.34 µM (active)
CC1=NNC(=O)N(/N=C/c2cccnc2)C1	inactive	
COc1ccc(C(=CC(=O)N2CCOCC2)c2ccc(Cl)cc2)cc1OC	inactive	
CCCCOC(=O)c1ccccc1C(=O)O	inactive	
COP(=O)(NC(C)=O)SC (stereo not given)	inactive	
Nc1nc(N)nc(NC2CC2)n1	inactive	
CCOP(=S)(Oc1cnc(C(C)(C)C)nc1)OC(C)C (stereo not given)		32.5 µM (active)
CCc1cnc(C2=NC(C)(C(C)C)C(=O)N2)c(C(=O)O)c1 (stereo not given)	inactive	
